# Measurements: PubChem BioAssay (Tox21)
# Results filed as inconclusive are left out. Activity calls are given as the source filed them. Calls follow the shape of the full dose curve.
# Test: p53 small molecule agonists, cell-based qHTS assay with rat liver microsomes: qHTS cell viability counter screen (AID 1963580); also: nearly all actives have a fitted effect of over 45% in size
# Settings: p53RE-bla HCT-116 + rat microsomes, ATP viability, 16 h; series mostly up to 66 µM; activity change, negative = cytotoxicity: at the top concentration
# Text: National Center for Advancing Translational Sciences [NCATS]
# Division of Preclinical Innovation [DPI]
# U.S. Environmental Protection Agency [EPA]
# National Institutes of Environmental Health Sciences [NIEHS]
# National Toxicology Program [NTP]
# U.S. Food and Drug Administration [FDA]
# p53, a tumor suppressor protein, is activated following cellular insult, including DNA damage and other cellular stresses. The activation of p53 regulates cell fate by inducing DNA repair, cell cycle arrest, apoptosis, or cellular senescence. The activation of p53, therefore, is a good indicator of DNA damage and other cellular stresses. The CellSensor p53RE-bla HCT-116 cell line contains a stably integrated beta-lactamase reporter gene under control of the p53 response elements. The activation of the reporter gene under culture conditions can be detected by fluorescence intensity. This cell line was used to screen the Tox21 10K compound library in the condition of presence of rat liver microsomes and to identify agonists that activate the p53 signaling pathway after in vitro metabolic activation (Ooka et al., Archive of Toxicology 96:1975-1987, 2022). The cytotoxicity of the Tox21 compound library against the p53 RE-bla HCT-116 cell line was tested in parallel by measuring the intra cellular ATP content in the same wells.
# Tox21 Assay Protocol Summary:
# The p53RE-bla cells were dispensed at 4,000cells/3ul/well in 1536-well black-clear bottom plates. After the assay plates were incubated at 37 C, 5% CO2 incubator for 5 hours, 23 nL of compounds dissolved in DMSO, positive controls or DMSO only was transferred to the assay plate. Following compound addition, 3 uL of rat liver microsomes (Molecular Toxicology, Boone, NC) at final concentration of 0.5 mg/mL and 1uL of B-Nicotinamide adenine dinucleotide 2'-phosphate (NADPH) at final concentration of 0.5 mg/mL were transferred to the assay plate. The plates were incubated at 37 C for 16 hours. 1 uL of LiveBLAzer detection mixture was added to each well and the plates were incubated at room temperature in the dark for 2 h. Fluorescence intensity at 460 and 530 nm emission and 405 nm excitation were measured by an Envision plate reader. For cell viability readout that measures cytotoxicity, 4 ul/well of CellTiter-Glo reagent was added into the assay plates using a Flying Reagent Dispenser. After 30 min incubation at room temperature, the luminescence intensity in the plates was measured using a ViewLux plate reader.
# % is scaled to controls: 0 for no effect and ±100 for the full control effect; potency is read from the fitted curve at half-maximal effect.
Compound,"activity change, negative = cytotoxicity",Potency
CON(C)C(=O)Nc1ccc(Br)c(Cl)c1,0.995% (inactive),–
N#CN,4.03% [at 172 µM] (inactive),–
CC(Cc1ccccc1)NCCn1cnc2c1c(=O)n(C)c(=O)n2C (stereo not given),-0.264% (inactive),–
CC(C)N(C(=O)SC/C(Cl)=C/Cl)C(C)C,-0.0834% (inactive),–
CC[C@@H](CO)NC(=O)[C@@H]1C=C2c3cccc4c3c(cn4C)C[C@H]2N(C)C1,13.8% [at 30.3 µM] (inactive),–
Nc1ccc([N+](=O)[O-])cc1Cl,0.68% (inactive),–
CC(C)COP(=O)(OCC(C)C)OCC(C)C,-12.9% (inactive),–
O=C(NC(O)C(Cl)(Cl)Cl)NC(O)C(Cl)(Cl)Cl (stereo not given),3.81% [at 30.3 µM] (inactive),–
O=C(Cl)C(Cl)(Cl)Cl,-3.3% (inactive),–
ClCBr,2.04% (inactive),–
CC(=O)NC1CCSC1=O (stereo not given),-0.216% [at 30.3 µM] (inactive),–
COc1ccc(C(=O)N2CCCC2=O)cc1,-4.41% [at 30.3 µM] (inactive),–
CCOP(O)OCC,-14% (inactive),–
N[C@@H](Cc1ccc(Oc2cc(I)c(O)c(I)c2)c(I)c1)C(=O)O,9.78% [at 30.3 µM] (inactive),–
CC(=O)O.CC(=O)O.CC(=O)O.CC(=O)O.CC(=O)O.CC(=O)O.CC(=O)O.O.O.[Cr].[Cr].[Cr],7.15% (inactive),–
O=[N+]([O-])[O-].[Tl+],-2.64% (inactive),–
CCCCCCCCCCCCN(C)C,-0.199% (inactive),–
CCCSC(=O)N(CCC)CCC,-0.908% (inactive),–
O=[N+]([O-])O.O=[N+]([O-])O.[Cd],-0.252% (inactive),–
CC(C)(C)C(=O)C(Oc1ccc(Cl)cc1)n1cncn1 (stereo not given),-4.58% (inactive),–

Compound,"activity change, negative = cytotoxicity",Potency
CS(=O)(=O)c1cc(C(F)(F)F)ccc1C(=O)c1cnoc1C1CC1,-1.94% (inactive),–
Cc1nc(N(C)C)nc(OC(=O)N(C)C)c1C,0.158% (inactive),–
C=CC(=O)OCC,2.2% (inactive),–
CCOC(=O)NC(C)(C)Cc1ccc(Cl)cc1,-1.61% [at 30.3 µM] (inactive),–
Cn1sc(Cl)cc1=O,0.915% (inactive),–
CN1C(=O)CN=C(c2ccccc2)c2cc([N+](=O)[O-])ccc21,0.334% [at 30.3 µM] (inactive),–
CN1C[C@H](CNC(=O)OCc2ccccc2)C[C@@H]2c3cccc4c3c(cn4C)C[C@H]21,-12.5% [at 30.3 µM] (inactive),–
C=C(Cl)Cl,-3.39% (inactive),–
COc1cc(CC(C)N)cc(OC)c1OC (stereo not given),-32% (inactive),–
CC#C[C@]1(O)CC[C@H]2[C@@H]3C[C@H](C)C4=CC(=O)CC[C@]4(C)[C@H]3CC[C@@]21C,-13.8% [at 30.3 µM] (inactive),–
C[C@@H]1CC[C@H]2[C@@H](C)C(=O)O[C@@H]3O[C@@]4(C)CC[C@@H]1[C@]32OO4,-8.46% [at 30.3 µM] (inactive),–
C/C(=C\c1ccccc1)[N+](=O)[O-],–,36.3 µM (active)
O=C(CCl)C(Cl)Cl,–,13 µM (active)
CCCCC(CC)COP(=O)(Oc1ccccc1)Oc1ccccc1 (stereo not given),-5.43% (inactive),–
C=CC(=O)N(C)C,0.774% (inactive),–
CC(C)[C@@H](C(=O)O[C@@H](C#N)c1cccc(Oc2ccccc2)c1)c1ccc(Cl)cc1,–,inactive
CSc1nc(N=[N+]=[N-])nc(NC(C)C)n1,0.459% (inactive),–
CC(C)(C)c1ccc(CSc2cnn(C(C)(C)C)c(=O)c2Cl)cc1,8.65% (inactive),–
CCOC(=O)C1(c2ccccc2)CCN(CCc2ccc(N)cc2)CC1,-6.26% [at 30.3 µM] (inactive),–
CCCSP(=S)(OCC)Oc1ccc(SC)cc1 (stereo not given),-0.497% (inactive),–
